# Among all 39,000 compounds or so, about 220 (0.56%) showed activity. The list comes from a sample in which actives are over-represented; it also holds similar structures and randomly drawn compounds.
# Tested on: Escherichia coli K-12 BW25113
# Assay: relative growth (OD600 normalised to plate interquartile mean) (fraction); higher = less growth inhibition, active = 0.2 or less
# Conditions: 50 µM; LB; incubation time: overnight (16-24 h)
# 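Also: Wild-type cells incubated without shaking, value is the mean of two biological replicates.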
row,Structure (SMILES),relative growth
1,C[C@H]1CN([C@@H](C)CO)C(=O)Cc2cc(NC(=O)CCN3CCOCC3)ccc2O[C@@H]1CN(C)S(=O)(=O)c1cn(C)cn1,1.03 (inactive)
2,CO/N=C(\C(=O)N[C@@H]1C(=O)N2C(C(=O)O)=C(CSC(=O)c3ccco3)CS[C@H]12)c1csc(N)n1,0.0342 (active)
3,C[C@@H]1CN([C@H](C)CO)C(=O)c2cc(NS(=O)(=O)c3ccccc3)ccc2O[C@@H](C)CCCCO[C@H]1CN(C)Cc1ccc(C(=O)O)cc1,1 (inactive)
4,CN(C)CCCNC(=O)C[C@@H]1CC[C@@H]2[C@@H](COc3ccc(NC(=O)c4cccc(F)c4)cc3C(=O)N2C)O1,0.965 (inactive)
5,CN(C)CC(=O)N[C@@H]1C=C[C@H](CC(=O)NCCN2CCCCC2)O[C@@H]1CO,0.999 (inactive)
6,Cc1noc(C)c1NC(=O)Nc1ccc2c(c1)C(=O)N([C@@H](C)CO)C[C@@H](C)[C@H](CN(C)Cc1ccncc1)OCCCC[C@H](C)O2,0.993 (inactive)
7,C[C@H](CO)N1C[C@H](C)[C@@H](CN(C)Cc2ccc(C(=O)O)cc2)OCCCC[C@H](C)Oc2ccc(NC(=O)Nc3ccc4c(c3)OCO4)cc2C1=O,0.95 (inactive)
8,CC(C)NC(=O)Nc1ccc2c(c1)C(=O)N([C@H](C)CO)C[C@@H](C)[C@H](CN(C)Cc1ccc(C(F)(F)F)cc1)OCCCC[C@@H](C)O2,1.02 (inactive)
9,NC[C@H]1OB(O)c2c(OCCCO)cccc21,0.04 (active)
10,C[C@H]1CN([C@@H](C)CO)C(=O)Cc2cc(NC(=O)NC3CCCCC3)ccc2O[C@H]1CN(C)S(=O)(=O)c1cn(C)cn1,0.985 (inactive)
11,C[C@H](O)CC1=C[C@H](O)[C@@H](C)OC1=O,1.01 (inactive)
12,COc1ccc(NC(=O)N(C)C[C@H]2Oc3c(NS(=O)(=O)c4cn(C)cn4)cccc3C(=O)N([C@@H](C)CO)C[C@@H]2C)cc1,0.995 (inactive)
13,O=C(N/N=C/c1ccc(CO)o1)c1ccccn1,1 (inactive)
14,O=C1CN(N=Cc2ccc([N+](=O)[O-])o2)C(=O)N1,0.0462 (active)
15,Cc1noc(C)c1NC(=O)Nc1ccc2c(c1)C(=O)N([C@@H](C)CO)C[C@@H](C)[C@@H](CN(C)S(=O)(=O)c1ccccc1)OCCCC[C@H](C)O2,0.998 (inactive)
16,Cc1noc(C)c1NC(=O)N(C)C[C@H]1Oc2ccc(NS(=O)(=O)c3cn(C)cn3)cc2C(=O)N([C@H](C)CO)C[C@H]1C,0.989 (inactive)
17,C[C@H]1CN([C@@H](C)CO)C(=O)c2ccccc2-c2ccccc2CO[C@H]1CN(C)S(=O)(=O)c1ccc(C(F)(F)F)cc1,1.04 (inactive)
18,C[C@@H]1CN([C@@H](C)CO)C(=O)c2cc(C#Cc3ccc(F)cc3)cnc2O[C@@H]1CN(C)Cc1ccccn1,0.995 (inactive)
19,CON=C(C(=O)NC1C(=O)N2C(C(=O)OC(C)OC(C)=O)=C(COC(N)=O)CSC12)c1ccco1 (stereo not drawn),0.881 (inactive)
20,Nc1cc[nH]c(=O)n1,0.997 (inactive)
21,CC1CCc2cc(F)cc3c(=O)c(C(=O)O)cn1c23 (stereo not drawn),0.0455 (active)

row,Structure (SMILES),relative growth
1,N[C@@H](C(=O)N[C@@H]1C(=O)N2C(C(=O)O)=C(Cl)CS[C@H]12)c1ccccc1,0.0303 (active)
2,Cc1noc(C)c1NC(=O)N(C)C[C@@H]1Oc2ncc(C#CCN(C)C)cc2C(=O)N([C@H](C)CO)C[C@@H]1C,0.979 (inactive)
3,Cc1noc(C)c1S(=O)(=O)Nc1ccc2c(c1)C(=O)N([C@H](C)CO)C[C@@H](C)[C@@H](CN(C)S(=O)(=O)c1cccs1)O2,0.998 (inactive)
4,Cc1ccc(S(=O)(=O)Nc2ccc3c(c2)C(=O)N([C@@H](C)CO)C[C@H](C)[C@H](CN(C)S(C)(=O)=O)OCCCC[C@@H](C)O3)cc1,1 (inactive)
5,Cc1noc(C)c1NC(=O)N(C)C[C@H]1Oc2ccc(NC(=O)Nc3ccc(C(F)(F)F)cc3)cc2CC(=O)N([C@H](C)CO)C[C@H]1C,0.935 (inactive)
6,C=C1c2cccc(O)c2C(=O)C2=C(O)[C@]3(O)C(O)=C(C(N)=O)C(=O)[C@@H](N(C)C)[C@@H]3[C@@H](O)[C@H]12,0.225 (inactive)
7,O=C(NN=Cc1ccc([N+](=O)[O-])o1)c1ccc(O)cc1,0.973 (inactive)
8,CN1CCN(C(=O)C[C@@H]2CC[C@@H]3[C@H](COC[C@H](O)CN3C(=O)Nc3ccc4c(c3)OCO4)O2)CC1,0.974 (inactive)
9,O=C1C[C@]2(c3ccc([N+](=O)[O-])cc3)C(=O)N(C3CC3)c3cc(CO)ccc3[C@H]2N1CC12CC3CC(CC(C3)C1)C2,1.01 (inactive)
10,Cc1cc(O)c(C=O)c(O)c1C(=O)O,1.07 (inactive)
11,Cn1cnc(S(=O)(=O)N2C[C@@H](O)COC[C@H]3O[C@@H](CC(=O)N4CCN(c5ccccc5)CC4)CC[C@@H]32)c1,1.02 (inactive)
12,C[C@@H]1CCCCO[C@H](CN(C)Cc2ccccc2)[C@@H](C)CN([C@@H](C)CO)C(=O)c2cc(NS(=O)(=O)c3ccc(Cl)cc3)ccc2O1,0.981 (inactive)
13,COC1=C(N)C(=O)c2nc(-c3nc(C(=O)O)c(C)c(-c4ccc(OC)c(OC)c4O)c3N)ccc2C1=O,0.038 (active)
14,CCn1cc(C(=O)O)c(=O)c2ccc(C)nc21,1.02 (inactive)
15,C[C@@H]1CCCCO[C@@H](CN(C)C(=O)NC2CCCCC2)[C@@H](C)CN([C@H](C)CO)C(=O)c2cc(NC(=O)C3CCCCC3)ccc2O1,1.02 (inactive)
16,Cc1cn([C@@H]2C[C@H](O)[C@@H](CO)O2)c(=O)[nH]c1=O,0.988 (inactive)
17,CS(=O)(=O)c1ccc(C(O)C(CF)NC(=O)C(Cl)Cl)cc1 (stereo not drawn),0.0463 (active)
18,CC(C)NC(=O)Nc1cccc2c1O[C@H](CN(C)Cc1ccc(-c3ccccc3)cc1)[C@@H](C)CN([C@@H](C)CO)C2=O,0.997 (inactive)
19,COCCNC(=O)C[C@H]1CC[C@H]2[C@@H](COC[C@@H](O)CN2C(=O)Nc2ccccc2OC)O1,0.949 (inactive)
20,C[C@]1(C(=O)NCc2ccccc2)c2ccccc2C(=O)N(Cc2ccc(OC(F)(F)F)cc2)[C@H]1c1ccc(CO)cc1,0.983 (inactive)
21,CN(C)CCC=C1c2ccccc2COc2ccccc21.Cl,1.03 (inactive)

row,Structure (SMILES),relative growth
1,CON=C1CN(c2nc3c(cc2F)c(=O)c(C(=O)O)cn3C2CC2)CC1CN.CS(=O)(=O)O (stereo not drawn),0.0419 (active)
2,Cc1ccc(S(=O)(=O)N[C@H]2CC[C@H](CCNC(=O)CN3CCOCC3)O[C@@H]2CO)cc1,1 (inactive)
3,O=c1c(O[C@@H]2O[C@H](CO)[C@@H](O)[C@H](O)[C@@H]2O[C@H]2OC[C@](O)(CO)[C@H]2O)c(-c2ccc(O)c(O)c2)oc2cc(O)cc(O)c12,1.02 (inactive)
4,CCN1CCN(C(=O)NC(C(=O)NC2C(=O)N3C(C(=O)O)=C(CSc4nnnn4C)CSC23)c2ccc(O)cc2)C(=O)C1=O (stereo not drawn),0.046 (active)
5,NCc1ccccc1-n1cccn1,1 (inactive)
6,O=C(C[C@H]1C[C@@H]2c3cc(NC(=O)C4CCOCC4)ccc3O[C@@H]2[C@@H](CO)O1)NCc1cc(F)ccc1F,0.984 (inactive)
7,NCCCC[C@H](NC(=O)[C@@H](NC(=O)[C@H](Cc1c[nH]c2ccccc12)NC(=O)[C@H](CCCCN)NC(=O)[C@H](CCCCN)NC(=O)[C@H](Cc1c[nH]c2ccccc12)NC(=O)[C@H](Cc1c[nH]c2ccccc12)NC(=O)[C@H](CCCCN)NC(=O)[C@@H](N)CCCCN)C(c1ccccc1)c1ccccc1)C(N)=O,0.149 (active)
8,CC1COc2c(C3(N)CC3)c(F)cc3c(=O)c(C(=O)O)cn1c23.CS(=O)(=O)O (stereo not drawn),0.0476 (active)
9,C[N+](C)(CCOc1ccccc1)Cc1ccccc1.O=C([O-])c1cc2ccccc2cc1O,0.93 (inactive)
10,N#CC1C(=O)NC(=O)N=C1Nc1ccccc1 (stereo not drawn),0.981 (inactive)
11,C[C@@H]1CN([C@@H](C)CO)C(=O)c2cc(NC(=O)C3CCCCC3)ccc2O[C@@H]1CN(C)C(=O)Nc1cccc2ccccc12,1.01 (inactive)
12,CC1(C)SC2C(NC(=O)Cc3ccccc3)C(=O)N2C1C(=O)[O-].[K+] (stereo not drawn),0.576 (inactive)
13,CCCCCOc1ccc(-c2cc(-c3ccc(C(=O)N[C@H]4C[C@@H](O)[C@@H](O)NC(=O)[C@H]5[C@@H](O)[C@@H](C)CN5C(=O)[C@H]([C@@H](O)CC(N)=O)NC(=O)[C@H]([C@@H](O)[C@@H](O)c5ccc(O)c(OS(=O)(=O)O)c5)NC(=O)[C@H]5C[C@@H](O)CN5C(=O)[C@H]([C@@H](C)O)NC4=O)cc3)no2)cc1,0.952 (inactive)
14,Nc1c2ccccc2nc2ccccc12,0.0461 (active)
15,O=C(NCO)c1ccc([N+](=O)[O-])cc1,1.02 (inactive)
16,CC(C)NC(=O)Nc1ccc2c(c1)C(=O)N([C@H](C)CO)C[C@@H](C)[C@H](CN(C)S(=O)(=O)c1ccc(Cl)cc1)O2,1.03 (inactive)
17,O=C(c1ccccc1F)N1CCNCC1,0.999 (inactive)
18,COc1ccc(C#Cc2ccc3c(c2)O[C@@H](CN(C)C(C)=O)[C@@H](C)CN([C@@H](C)CO)S3(=O)=O)cc1,1.03 (inactive)
19,COCCOC(=O)N1C(=O)[C@@]2(c3cc(C#Cc4ccc(OC)cc4)ccc31)[C@H](C(=O)N1CCN(c3ncccn3)CC1)[C@H]1C(=O)O[C@H](c3ccccc3)[C@H](c3ccccc3)N1[C@@H]2c1ccccc1OCCO,1.07 (inactive)
20,CN(Cc1ccccc1)C(=O)[C@H](Cc1ccc2ccccc2c1)NC(=O)[C@@H]1CCCN1C(=O)Nc1ccccc1[N+](=O)[O-],1.04 (inactive)
21,COc1ccc2c3c(n(c2c1)C)[C@@H](CO)N(C[C@]13CN(C1)C(=O)CN1CCOCC1)C(=O)Nc1ccc(cc1)F,0.977 (inactive)
